Experimental data reported in PubChem BioAssay.
“And” between values parts separate entries of the source, which are not always exact repeats. Equal values may be shown once. The source made the active and inactive calls.

Key:
[1] = test system: Plasmodium falciparum Sir2 (PF13_0152, Sir2A); assay: pfSir2 binders on small-molecule microarrays, primary screen, biochemical, small-molecule microarray, 635 nm fluorescence (AID 1098); conditions: small-molecule microarray binding, fluorescence 635 nm; higher = more signal;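 note: score merges spot fluorescence intensity with its signal-to-noise ratio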
[2] = small-molecule microarray binders of probe aDKK1, primary screen, biochemical, biotinylated probe, 635/667 nm fluorescence (AID 1099); conditions: higher = more signal;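 note: score merges 667nm spot fluorescence with signal to noise across triplicate slides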
[3] = small-molecule microarray binders of probe aCHRDL2, primary screen, biochemical, biotinylated probe, 635/667 nm fluorescence (AID 1100); conditions: higher = more signal
[4] = splicing luciferase reporter signal modulators, primary screen, spliceosome inhibition project, cell-based, HEK293, splice +/- reporter (AID 1101); conditions: luminescence, 24 h, higher = more signal, called active from +8 up or from −8 down;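 note: HEK293 cells carrying a splicing-competent luciferase reporter gene; test concentration not given here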
[5] = biological target: Fibroblast growth factor 10 (Homo sapiens) (UniProt O15520); assay: FGF10 binders on small-molecule microarrays, primary screen, biochemical, small-molecule microarray, 635 nm fluorescence (AID 1102); conditions: FGF10 binding, fluorescence 635 nm, higher = more signal
Sequence of Fibroblast growth factor 10 (Homo sapiens) (O15520 whole entry, looked up): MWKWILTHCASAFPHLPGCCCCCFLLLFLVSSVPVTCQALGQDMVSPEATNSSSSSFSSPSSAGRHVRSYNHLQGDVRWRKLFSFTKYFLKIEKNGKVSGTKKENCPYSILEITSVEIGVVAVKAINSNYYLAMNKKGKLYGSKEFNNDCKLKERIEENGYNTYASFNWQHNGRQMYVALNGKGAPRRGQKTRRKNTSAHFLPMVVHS

[6] = test system: glycogen synthase kinase-3 (GSK3A per assay name; protocol says GSK3B); assay: GSK3 binders on small-molecule microarrays, primary screen, biochemical, small-molecule microarray, 635 nm fluorescence, GSK3A (AID 1103); conditions: small-molecule microarray binding, fluorescence 635 nm; higher = more signal; note: the record names both GSK3A and GSK3B
[7] = biological target: Epidermal growth factor receptor (Homo sapiens) (UniProt P00533); assay: EGFR binders on small-molecule microarrays, primary screen, biochemical, small-molecule microarray, 635 nm fluorescence (AID 1104); conditions: EGFR binding, higher = more signal;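 note: score merges 667 nm emission intensity with spot signal to noise over triplicate slides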
Sequence of Epidermal growth factor receptor (Homo sapiens) (P00533 whole entry, looked up): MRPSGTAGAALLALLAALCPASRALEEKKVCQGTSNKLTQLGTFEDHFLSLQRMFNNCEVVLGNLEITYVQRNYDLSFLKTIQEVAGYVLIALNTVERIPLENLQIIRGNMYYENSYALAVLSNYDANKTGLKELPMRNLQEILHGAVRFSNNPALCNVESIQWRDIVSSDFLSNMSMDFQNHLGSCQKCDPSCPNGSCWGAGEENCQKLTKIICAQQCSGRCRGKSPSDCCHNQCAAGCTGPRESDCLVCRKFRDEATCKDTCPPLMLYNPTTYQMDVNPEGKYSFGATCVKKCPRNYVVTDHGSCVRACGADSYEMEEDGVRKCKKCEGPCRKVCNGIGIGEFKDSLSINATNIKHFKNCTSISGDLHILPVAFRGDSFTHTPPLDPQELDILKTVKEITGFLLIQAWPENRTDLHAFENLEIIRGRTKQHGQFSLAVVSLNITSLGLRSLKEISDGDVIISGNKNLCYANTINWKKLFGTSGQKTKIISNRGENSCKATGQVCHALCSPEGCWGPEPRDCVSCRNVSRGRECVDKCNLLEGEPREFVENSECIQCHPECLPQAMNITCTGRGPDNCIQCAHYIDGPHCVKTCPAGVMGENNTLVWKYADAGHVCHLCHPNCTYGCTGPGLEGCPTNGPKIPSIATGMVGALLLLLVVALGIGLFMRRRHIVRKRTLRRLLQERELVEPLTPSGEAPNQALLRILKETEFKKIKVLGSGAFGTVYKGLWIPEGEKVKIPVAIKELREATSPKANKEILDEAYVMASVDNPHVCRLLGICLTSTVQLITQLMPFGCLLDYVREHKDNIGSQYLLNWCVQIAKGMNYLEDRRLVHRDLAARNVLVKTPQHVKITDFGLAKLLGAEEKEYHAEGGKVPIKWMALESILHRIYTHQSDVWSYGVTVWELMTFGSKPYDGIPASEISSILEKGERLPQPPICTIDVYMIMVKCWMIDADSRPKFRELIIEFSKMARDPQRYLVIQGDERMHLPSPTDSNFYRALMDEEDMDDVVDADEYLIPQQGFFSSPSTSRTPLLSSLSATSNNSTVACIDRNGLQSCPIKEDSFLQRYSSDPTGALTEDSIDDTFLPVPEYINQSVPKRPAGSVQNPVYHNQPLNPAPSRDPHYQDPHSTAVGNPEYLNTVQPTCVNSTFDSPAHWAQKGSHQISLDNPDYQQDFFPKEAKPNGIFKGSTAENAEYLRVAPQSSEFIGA

[8] = biological target: Follistatin-related protein 3 (Homo sapiens) (UniProt O95633); assay: FSTL3 binders on small-molecule microarrays, primary screen, biochemical, small-molecule microarray, 635 nm fluorescence (AID 1105); conditions: FSTL3 binding, higher = more signal;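 note: score merges emission near 667 nm and signal to noise per printed spot across three slides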
Sequence of Follistatin-related protein 3 (Homo sapiens) (O95633 whole entry, looked up): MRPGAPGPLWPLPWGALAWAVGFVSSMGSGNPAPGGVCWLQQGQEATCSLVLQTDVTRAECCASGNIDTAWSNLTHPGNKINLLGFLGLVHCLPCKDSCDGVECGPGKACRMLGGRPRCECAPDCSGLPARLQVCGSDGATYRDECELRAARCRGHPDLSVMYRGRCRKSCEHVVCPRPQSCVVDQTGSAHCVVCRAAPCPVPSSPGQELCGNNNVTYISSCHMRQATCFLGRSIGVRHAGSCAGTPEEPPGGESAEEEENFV

[9] = biological target: Dickkopf-related protein 1 (Homo sapiens) (UniProt O94907); assay: DKK1 binders on small-molecule microarrays, primary screen, biochemical, small-molecule microarray, 635 nm fluorescence scan (AID 1106); conditions: DKK1 binding, higher = more signal;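 note: score merges emission near 667 nm with signal to noise over three replicate slides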
Sequence of Dickkopf-related protein 1 (Homo sapiens) (O94907 whole entry, looked up): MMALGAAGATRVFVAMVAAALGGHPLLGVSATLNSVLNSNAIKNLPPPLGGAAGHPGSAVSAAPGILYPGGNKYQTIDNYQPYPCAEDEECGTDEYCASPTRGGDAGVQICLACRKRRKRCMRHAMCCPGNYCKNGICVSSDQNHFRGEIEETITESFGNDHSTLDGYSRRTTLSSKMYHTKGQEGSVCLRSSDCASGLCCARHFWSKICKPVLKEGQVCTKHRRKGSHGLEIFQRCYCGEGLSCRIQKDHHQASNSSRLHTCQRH

[10] = test system: Inhibin beta A chain (activin A); assay: INHBA (activin A) binders on microarrays, primary screen, biochemical, small-molecule microarray, 635 nm fluorescence scan (AID 1107); conditions: small-molecule microarray binding, higher = more signal;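 note: mouse activin A protein probed at 4.33 µg/mL on printed slides; score merges bound-protein fluorescence near 667 nm with spot signal-to-noise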
[11] = test system: Human papillomavirus type 1a protein E7 (residues 44-93); assay: HPV1a E7 fragment binders on microarrays, primary screen, biochemical, small-molecule microarray, residues 44-93, 635 nm fluorescence (AID 1108); conditions: small-molecule microarray binding, fluorescence 635 nm; higher = more signal;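 note: E7 fragment applied at 1 µg/mL in TBST for 1 h at 4 C; score combines spot fluorescence with its signal to noise ratio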
[12] = modulators of HCV replicon luciferase signal, primary screen, HCV replication inhibitor project, Huh7 cells, luciferase reporter (AID 1109); conditions: 48 h, higher = more signal;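 note: huh7 hepatoma cells harbouring a luciferase neomycin HCV replicon reporter; luciferase luminescence as measure of HCV replicon replication; test concentration not given here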
[13] = biological target: Left-right determination factor 2 (Homo sapiens) (UniProt O00292); assay: LEFTY2 binders on small-molecule microarrays, primary screen, biochemical, small-molecule microarray, 635 nm fluorescence scan (AID 1110); conditions: LEFTY2 binding, higher = more signal
Sequence of Left-right determination factor 2 (Homo sapiens) (O00292 whole entry, looked up): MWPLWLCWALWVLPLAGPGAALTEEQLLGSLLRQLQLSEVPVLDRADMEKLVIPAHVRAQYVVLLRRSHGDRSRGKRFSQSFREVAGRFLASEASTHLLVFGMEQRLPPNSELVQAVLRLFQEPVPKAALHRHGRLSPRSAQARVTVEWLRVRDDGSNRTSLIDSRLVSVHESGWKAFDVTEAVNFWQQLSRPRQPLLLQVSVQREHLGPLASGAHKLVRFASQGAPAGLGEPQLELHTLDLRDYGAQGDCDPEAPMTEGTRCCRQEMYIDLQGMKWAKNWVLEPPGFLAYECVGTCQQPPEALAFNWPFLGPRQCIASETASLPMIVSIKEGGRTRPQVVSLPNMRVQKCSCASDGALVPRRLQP

[14] = biological target: Calmodulin-1 (Homo sapiens) (UniProt P0DP23); assay: CALM1 binders on microarrays, EGTA buffer, profiling panel, biochemical, small-molecule microarray, Cy5-labelled CALM1 (AID 1111); conditions: Cy5-CALM1 binding fluorescence, higher = more signal;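 note: labelled calmodulin applied in Tris saline Tween buffer holding calcium plus EGTA and DTT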
[15] = biological target: Calmodulin-1 (Homo sapiens) (UniProt P0DP23); assay: calcium-bound CALM1 binders on microarrays, profiling panel, artefact control for SMM control-protein annotation, biochemical, small-molecule microarray, Cy5-labelled CALM1, plus calcium (AID 1112); conditions: Cy5-CALM1 binding fluorescence, higher = more signal;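 note: score merges spot fluorescence with signal to noise from triplicate slides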
[16] = small-molecule microarray binders of probe aWnt5a, primary screen, biochemical, biotinylated probe, 635/667 nm fluorescence (AID 1113); conditions: higher = more signal;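 note: score merges 667 nm fluorescence intensity with signal-to-noise per printed feature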
[17] = small-molecule microarray binders of probe aShh, primary screen, biochemical, biotinylated probe, 635/667 nm fluorescence (AID 1114); conditions: higher = more signal;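 note: probe is biotin-labelled aShh protein from a stem cell growth factor screen; measures binding of labelled protein to compounds printed on the slide; score merges feature fluorescence at 667 nm with signal-to-noise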
[18] = small-molecule microarray binders of probe aNog, primary screen, biochemical, biotinylated probe, 635/667 nm fluorescence (AID 1115); conditions: higher = more signal;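 note: probe is biotinylated aNog protein used at 0.15 µg/mL for 1 h at 4 C; z-score combines 667 nm fluorescence of each spot with its signal to noise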
[19] = biological target: Torsin-1A-interacting protein 1 (Homo sapiens) (UniProt Q5JTV8); assay: LAP1 binders from COS7 cell lysate, primary screen, small-molecule microarray, 635/667 nm fluorescence (AID 1116); conditions: COS7-hLAP1 lysate binding, 635 nm fluorescence, higher = more signal
Sequence of Torsin-1A-interacting protein 1 (Homo sapiens) (Q5JTV8 whole entry, looked up): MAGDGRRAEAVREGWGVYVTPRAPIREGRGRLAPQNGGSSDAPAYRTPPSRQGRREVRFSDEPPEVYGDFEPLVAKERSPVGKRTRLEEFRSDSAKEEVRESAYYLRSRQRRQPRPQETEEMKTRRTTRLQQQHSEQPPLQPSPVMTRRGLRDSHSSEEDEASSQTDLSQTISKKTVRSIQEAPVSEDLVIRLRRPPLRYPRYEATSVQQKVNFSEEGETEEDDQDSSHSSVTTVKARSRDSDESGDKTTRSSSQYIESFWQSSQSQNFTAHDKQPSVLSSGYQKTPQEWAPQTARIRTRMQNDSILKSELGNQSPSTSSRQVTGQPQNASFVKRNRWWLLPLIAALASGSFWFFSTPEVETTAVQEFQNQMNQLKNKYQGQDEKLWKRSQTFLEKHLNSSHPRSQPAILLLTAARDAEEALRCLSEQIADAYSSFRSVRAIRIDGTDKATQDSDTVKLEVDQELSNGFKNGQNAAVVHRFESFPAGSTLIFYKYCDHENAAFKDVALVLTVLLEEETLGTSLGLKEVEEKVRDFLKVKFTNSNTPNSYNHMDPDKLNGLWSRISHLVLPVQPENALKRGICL

[20] = biological target: Alpha-bungarotoxin (Bungarus multicinctus) (UniProt P60615); assay: alpha-bungarotoxin binders on microarray, profiling panel, artefact control for SMM control protein annotation, biochemical, small-molecule microarray, Alexa647 label, 635/667 nm fluorescence (AID 1117); conditions: alpha-BTX-A647 binding fluorescence, higher = more signal
Sequence of Alpha-bungarotoxin (Bungarus multicinctus) (P60615 whole entry, looked up): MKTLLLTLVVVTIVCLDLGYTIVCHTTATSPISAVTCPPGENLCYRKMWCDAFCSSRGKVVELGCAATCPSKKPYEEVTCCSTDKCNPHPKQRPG

Structure (SMILES) | composite z-score [1] | composite z-score [2] | composite z-score [3] | z-score [4] | composite z-score [5] | composite z-score [6] | composite z-score [7] | composite z-score [8] | composite z-score [9] | composite z-score [10] | composite z-score [11] | z-score [12] | composite z-score [13] | composite z-score [14] | composite z-score [15] | composite z-score [16] | composite z-score [17] | composite z-score [18] | composite z-score [19] | composite z-score [20]
Cc1ccc(S(=O)(=O)OC[C@@H]2CN3[C@@H](CC[C@@H](C)[C@@H]3c3ccc(Br)cc3)C(=O)O2)cc1 | 0.257 and 0.321 | 0.151 and 0.128 | -0.234 and -0.289 | 0.479 (inactive) and 0.402 (inactive) | 0.0993 and 0.625 | 0.0442 and 0.372 | 0.352 and 0.49 | 0.0546 and 0.262 | 0.235 and 0.46 | 0.758 and 0.354 | 0.574 and 0.644 | -0.796 and -0.729 | 0.57 and 0.483 | 0.192 and 0.679 | 0.2 and -0.302 | -0.0704 and 0.0194 | -0.237 and -0.16 | -0.172 and -0.0898 | 0.301 and 0.359 | 0.153 and 0.448
C[N+](C)(C)CCCCCCNC(=O)[C@H]1C[C@H]2C(=O)N[C@@H](CCCC[N+](C)(C)C)C(=O)N2[C@H]1c1ccc(O)cc1 | 0.819 and 1.44 | -0.359 and -0.0843 | -0.304 and 0.224 | -0.616 (inactive) and -0.146 (inactive) | 0.508 and -0.456 | -0.253 and -0.528 | 0.28 and -0.409 | 0.41 and -0.414 | 0.867 and 0.455 | 0.469 and 1.16 | -0.113 and 0.0498 | -0.0901 and 0.0595 | 0.633 and -0.0601 | -0.616 and -0.416 | -0.452 and -1.03 | -0.13 and -0.14 | -0.124 and 0.0326 | 0.0637 and -0.303 | -0.0201 and -0.413 | 1.02 and -1.54
CCOC(=O)NN=C1C[C@@H](O)[C@@H](O)[C@@H]2[C@@H]3C(=O)N(Cc4ccc5c(c4)OCO5)C(=O)[C@@H]3CC[C@@H]12 | 0.0867 | -0.0464 | -0.331 | 0.0278 (inactive) | 0.0364 | 0.424 | 0.231 | -0.406 | 0.0071 | -0.134 | 0.431 | -0.398 | -0.0145 | 0.257 | -0.727 | -0.006 | -0.0011 | -0.252 | 0.629 | 0.619
CCCCN1CC=CC23O[C@@H]4C=CCCOC(=O)C4[C@H]2C(=O)N(C(C)CO)[C@@H]3C1=O (stereo not given in full) | 0.381 and 0.0105 | -0.286 and -0.221 | 0.473 and -0.194 | 0.856 (inactive) and -0.0825 (inactive) | -0.346 and 0.232 | -0.662 and -0.551 | -0.683 and -0.191 | -0.934 and -0.0066 | -0.135 and 0.176 | 0.958 and 1.07 | 0.228 and -0.107 | -0.797 and -0.144 | -0.321 and 0.0741 | -0.495 and 0.257 | -0.396 and 0.473 | -0.0403 and -0.154 | 0.171 and 0.0637 | 0.179 and 0.0775 | -0.19 and 0.191 | -0.44 and -0.137
C=CCN(CCCC)C(=O)C1N(CCCCCCO)C(=O)C2C(C(=O)O)C3C=CC21O3 (stereo not given) | 1.64 and 0.937 | -0.288 and -0.0191 | 1.02 and 0.849 | 0.671 (inactive) and -0.0103 (inactive) | -1.87 and -1.39 | -1.1 | -1.93 and -1.35 | -2.74 and -2.04 | -2.67 and -3.18 | -2.85 and -2.5 | -0.498 and -0.27 | 0.227 and -0.883 | -3.06 and -3.09 | -0.494 and -0.605 | 0.169 and 0.392 | -0.184 and -0.226 | 0.0048 and -0.138 | -0.349 and -0.318 | -0.423 and 0.349 | -1.1 and -1.81
C[C@@H](ON=C1[C@H]2CCn3c(=O)n(-c4ccccc4)c(=O)n3[C@H]2[C@H](O)[C@@H]2O[C@H]12)c1cn([C@H](CO)Cc2ccccc2)nn1 | 0.494 | -0.173 | -0.569 | 0.211 (inactive) | 0.416 | 0.438 | 0.419 | 0.572 | 0.462 | -0.0477 | 0.46 | -3.71 | 0.605 | 0.0208 | -0.549 | -0.148 | -0.358 | -0.364 | -0.0609 | 0.24
CCN1C(=O)[C@H]2[C@H]3[C@H](O)[C@H](O)CC(=NOC)[C@@H]3CC[C@H]2C1=O | 0.767 | -0.0904 | -0.0826 | 0.302 (inactive) | -0.0502 | -0.595 | 0.1 | -0.0407 | 0.179 | 0.39 | -0.524 | 0.964 | 0.256 | -0.472 | -0.266 | -0.147 | 0.13 | -0.122 | 0.262 | 0.178
COC(=O)C1=C(C)N(Cc2ccccc2)C2=C(C(C)=O)[C@H](c3ccccc3)[C@@](O)(C(=O)OC)C(=O)N2[C@@H]1c1ccccc1 | 0.765 and -0.399 | 0.156 and -0.547 | -0.535 and -0.652 | -0.694 (inactive) and -2.98 (inactive) | 0.686 and 0.158 | 0.845 and -0.533 | 0.365 and 0.197 | 0.796 and 0.145 | 0.591 and -0.0346 | 0.174 and 1.21 | 0.895 and -1.59 | -0.396 and 0.347 | 0.64 and -0.705 | -0.271 and -0.503 | 0.004 and -0.587 | -0.0944 and 0.0102 | 0.151 and -0.0146 | -0.205 and -0.342 | -0.0984 and -0.136 | 0.538 and -0.436
C=C[C@@H](C)[C@@H](O)c1ccc(O)c2ccccc12 | 1.02 and -0.0966 | -0.419 and -0.315 | 0.238 and 0.216 | 0.591 (inactive) and -0.814 (inactive) | -0.665 and -0.654 | -1.52 and -0.746 | -0.815 and -1.04 | -0.961 and -0.644 | -0.598 and 0.088 | 0.936 and 0.89 | -0.719 and -0.288 | -1.55 and -2.15 | -1.21 and -0.861 | -0.878 and -0.992 | -0.36 and -0.903 | -0.146 and -0.236 | 0.23 and -0.214 | -0.337 and -0.411 | -0.802 and 0.0066 | -1.29 and 1.65
C=CCN(CCCC)C(=O)C1N(c2ccc(CCO)cc2)C(=O)C2C(C(=O)O)C3C=CC21O3 (stereo not given) | -1.39 and 1.08 | -0.112 and -0.229 | 0.354 and 1.07 | -0.378 (inactive) and 0.182 (inactive) | -1.48 and -1.93 | -1.54 and -1.22 | -1.51 and -2.06 | -1.76 and -2.15 | -2.31 and -3.32 | -1.59 and -3.61 | -2.07 and -0.32 | -0.213 and 1.02 | -2.86 and -4.53 | -0.828 and -1.3 | 0.33 and 0.554 | -0.221 and -0.296 | 0.0796 and 0.292 | -0.265 and -0.565 | -0.994 and -1 | -0.577 and -1.86
C=CC[C@@H](O)c1ccc(OCCO)cc1 | 0.153 and 0.572 | -0.458 and -0.292 | 0.644 and 0.889 | -1.87 (inactive) and -2.09 (inactive) | -0.906 and -0.929 | 0.512 and -0.567 | -0.798 and -1.61 | 0.132 and -0.565 | -0.751 and -1.58 | -0.911 and -1.46 | -1.68 and -0.85 | 1.71 and 1.54 | -0.301 and -1.81 | -1 and -1.27 | -0.166 and -0.74 | -0.184 and -0.247 | -0.138 and -0.0626 | -0.435 and -0.201 | 0.141 and -0.598 | -0.416 and 1.32
